Screens: PubChem, National Center for Advancing Translational Sciences (NCATS)
In the library only some 8.1% were active in any assay of this set; here they are far more common.
Gal4-VP16 FLuc: counter-screen for ROR gamma inhibitors: Gal4-VP16 reporter | Potency, µM (doses to about 53.6 µM), for inactives: at the top dose activity, negative = inhibition, actives largely listed as inhibitors | actives 3.5% (n = 310,000) | Drosophila S2 Gal4-VP16 UAS-luciferase, luminescence, 20 h;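 also: Gal4-VP16 expression switched on by copper sulfate through the metallothionein promoter; % is scaled to controls: 0 for no effect and ±100 for the full control effect; nearly all actives have a fitted effect of over 50% in size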
Sfp PPTase inh: Sfp phosphopantetheinyl transferase inhibition; actives 3.5% (n = 310,000); Biochemical Sfp PPTase activity, qHTS; Q9F4F7; Potency, µM, inactives show largest response in the series, negative = inhibition, hits mostly inhibitors; AID 1490;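 also: the enzyme is Sfp with the accession as filed and its product quenches rhodamine fluorescence; 0% = enzyme reaction without inhibitor and -100% = no enzyme wells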
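Compounds were incubated with enzyme (final 15 nM) for 15 min at room temperature before substrate addition started the reaction. Fluorescence at 525 nm excitation, 598 nm emission was recorded immediately and after 30 minutes.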
Epigenetic derep: epigenetic control regulation, reporter derepression | actives 0.2% (n = 280,000) | murine LDR cells, GFP reporter derepression, 30 h | Potency, µM (titrated, usually from 53.9 µM), without a hit: at the top dose GFP activation, usual class: activators; also: % of control where 0% means no effect; nearly all actives have a fitted effect of over 60% in size
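In this reporter-derepression format, murine cells bearing a silenced integrated CMV-GFP locus incubate with test compound (30 h, 37 C), then are washed and imaged; fluorescent objects of 20–120 um count as induced cells.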
PINK1 modulator: PINK1 expression modulation; PINK1 immunofluorescence, high-content cytometry, 24 h; actives 0.2% (n = 410,000); AID 624263; Potency, µM (highest dose often 76.6 µM), for inactives: top-dose activation (PINK1 increase), most hits filed as activators; active = well fitted activation curve with a large enough effect; inconclusive = small, poorly fitted or top-dose-only effect; cell line not stated here; also: % of control where 0% means no effect; nearly all actives have a fitted effect of over 65% in size
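Compound titrations (5 concentrations, 24 h) on a stable cell line; DMSO and CCCP controls. Endpoint: fixed-cell PINK1 immunofluorescence with mitochondrial, cell and nuclear markers, scanned by microplate cytometer.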
RORg inh: blocks mouse ROR gamma transcriptional activity. Drosophila S2 Gal4-RORgamma UAS-luciferase reporter, 20 h. P51450. actives 5.4% (n = 310,000). Potency, µM (top dose mostly 53.6 µM), without a hit: at the top dose activity change, negative = inhibition, hits mostly inhibitors; also: % is scaled to controls: 0 for no effect and ±100 for the full control effect; nearly all actives have a fitted effect of over 60% in size
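Luciferase reporter read in Schneider cells carrying Gal4-RORγ (mouse) and UAS-Photinus luciferase; cells given compound 1 h before 700 uM copper sulfate induction, then incubated 20 h at ambient temperature.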
ClpP mod: qHTS Assay for Activators of ClpP | ATP-dependent Clp protease proteolytic subunit (Bacillus subtilis (strain 168)), P80244 | purified B. subtilis ClpP, FRET peptide cleavage, 20 min | Potency, µM (series often up to 57.5 µM), for the others: at the highest dose activity change, negative = active | actives 1.9% (n = 340,000); active = well fitted falling curve with a large enough effect; inconclusive = small, poorly fitted or top-dose-only effect; inactive = no such curve, though single readings can be large or run the other way; also: the source files actives as falling curves though it sought activators and does not explain the sign; nearly all actives have a fitted effect of over 65% in size
Target sequence (P80244 whole entry, looked up): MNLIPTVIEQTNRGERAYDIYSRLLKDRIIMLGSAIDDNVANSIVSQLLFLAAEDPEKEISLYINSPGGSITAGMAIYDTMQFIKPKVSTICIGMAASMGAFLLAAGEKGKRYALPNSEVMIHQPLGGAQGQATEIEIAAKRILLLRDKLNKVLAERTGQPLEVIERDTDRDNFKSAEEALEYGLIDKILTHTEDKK
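Buffer: 100 mM Tris/HCl pH8, 100 mM KCl, 0.05% low protease BSA, 2.5% glycerol, 0.01% Tween-20. ClpP 10 microg/mL final; 20 min RT; delta FRET normalized to ADEP and DMSO controls.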
* hit, by the source's call; u = inconclusive; x = no result shown; [ ] = dose if it differs, or a comment. Unless noted, calls follow the shape of the dose curve; as a rule, active = well fitted curve in the direction sought with a large enough effect; inconclusive = small, poorly fitted or top-dose-only effect, or another doubt; inactive = no such curve, though single readings can be large; an effect the other way counts as inactive or inconclusive. Potency is read from the fitted curve at half-maximal effect.

SMILES	Gal4-VP16 FLuc	Sfp PPTase inh	Epigenetic derep	PINK1 modulator	RORg inh	ClpP mod
CC(=O)c1c(O)c2ccccc2n(C)c1=O	-2%	12%	2%	3%	-34%	1%
CC/C(Cc1ccccc1)=N/NC(=O)c1cccc(Br)c1	-5%	8%	-1%	-1%	-31%	0%
CC(CCC#N)[N+](=O)[O-] (stereo not drawn)	3%	-6%	0%	x	2%	x
C=CCn1c(-c2cccc(S(=O)(=O)N(CC)CC)c2)n[nH]c1=S	2%	u	0%	3%	u	x
COc1ccc(-n2c(SCC(=O)NCc3ccccc3)nc3c([nH]c4ccccc43)c2=O)cc1	x	x	5%	5%	x	4%
CCC1CCCCN1C(=S)NC(=O)c1ccc(F)c(S(=O)(=O)N2CCOCC2)c1 (stereo not drawn)	1.6µM*	-16%	-3%	-1%	0.56µM*	0%
Cc1ccc(O)c(NC2=C(Cl)C(=O)N(Cc3ccccc3)C2=O)c1	u	7.1µM*	u	7%	u	1%
CC1CCN(C(=S)NC(=O)c2ccco2)CC1	6.3µM*	-15%	x	1%	4µM*	0%
Cc1cccc(NC(=O)C(NS(=O)(=O)c2cccc3nsnc23)c2ccccc2)c1C (stereo not drawn)	x	x	4%	1%	x	20%
CC1=C(C#N)C(C)C2=C(CC(C)(C)CC2=O)N1 (stereo not drawn)	-23%	8%	-1%	2%	u	18µM*
COc1cccc(-c2nnc3n(Cc4ccc(C)cc4)c(=O)c4ccccc4n23)c1O	x	x	0%	1%	x	0%
CN1/C(=C\C(=O)c2cccs2)C(C)(C)c2ccccc21	u	-4%	-2%	4%	u	1%
Cc1cnc(C(=O)Nc2nnc(C3CC3)s2)cn1	-24%	u	-3%	x	8.9µM*	-1%
C=CCn1c(=O)[nH]c2nc3cc(N=CN(C)C)c(C)cc3nc2c1=O	-3%	50µM*	-1%	3%	2%	-3%
CCOC(=O)NC(=O)/C(C#N)=N\Nc1ccc(Cl)cc1	2%	-7%	0%	-1%	u	-1%
CC(=O)N1CCN(C(=O)c2ccc(NS(=O)(=O)c3ccc4c(c3)OCCO4)cc2)CC1	x	x	x	-3%	x	-2%
Fc1ccc(NC(=S)Nc2ccc(F)c(Cl)c2)cc1Cl	-23%	u	3%	40µM*	1.8µM*	0%
Fc1ccccc1COc1ccccc1/C=N/Nc1nc(N2CCCC2)nc(N2CCCC2)n1	13µM*	u	1%	13%	6.3µM*	13%
Cc1nnc2c3ccccc3c(-c3cccc4ccccc34)nn12	-2%	20%	0%	14%[38.3 µM]	u	-3%
CCc1ccccc1NC(=O)c1sc2nc3n(c(=O)c2c1C)CCC3	x	x	11%	0%	x	-2%
O=C(O)c1ccc(CSc2nc(-c3ccc(Cl)cc3)cc(C(F)(F)F)n2)cc1	u	50µM*	-1%	x	-92%	-9%
CCCC1=NN(C(=O)CCc2ccccc2O)C(O)(C(F)(F)F)C1 (stereo not drawn)	u	6%	1%	1%	u	0%
O=C(c1ccc2c(c1)N(Cc1ccc(F)cc1)C(=O)c1ccccc1S2(=O)=O)N1CCN(Cc2ccccc2)CC1	x	x	0%	0%	x	0%
Cc1ccc(C2C3=C(CC(C)(C)CC3=O)Nc3n[nH]c(C)c32)cc1 (stereo not drawn)	9%	-13%	-4%	0%	20%	25µM*
C/C(Cl)=C\Cn1c(O)c(N=NC(N)=S)c2ccccc21	5µM*	-11%	3%	3%	3.5µM*	x
COc1ccc(-c2cn3cccnc3n2)cc1NC(=O)CC(C)C	-6%	7%	-1%	3%[38.3 µM]	-11%	28µM*
COc1ccc(OC)c(NC(=S)NN2CCOCC2)c1	-8%[0.365 µM]	16%	2%	-2%	28µM*	-2%
O=C(O)/C=C/C(=O)Nc1ccc(C(=O)c2ccccc2)cc1	6%	1%	0%	3%	u	0%
NC(=O)c1ccsc1N	-1%	20µM*	3%	x	0%	x
